Test results: PubChem BioAssay AID504832 (National Center for Advancing Translational Sciences (NCATS), 2011)
Screen size: about 310,000 compounds; about 18,000 (5.8%) were called active. Not shown: some 22% with an inconclusive outcome. The sample as a whole holds a higher share of actives than the screen did. Unmarked numbers belong to inactive results. Calls follow the shape of the dose curve; as a rule, active = well fitted inhibition curve with a large enough effect; inconclusive = small, poorly fitted or top-dose-only effect, or another doubt; inactive = no such curve, though single readings can be large or run the other way.

Test: Primary qHTS for delayed death inhibitors of the malarial parasite plastid, 48 hour incubation
Conditions: P. falciparum luciferase growth in erythrocytes; series mostly up to 28.7 µM; activity change, negative = inhibition: at the top concentration
In short: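 In quantitative HTS format, infected erythrocytes bearing luciferase-reporter parasites were treated for a single generation at 37 C. Luminescence after adding detection reagent served as the growth measure.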
% is scaled to controls: 0 for no effect and ±100 for the full control effect; potency is read from the fitted curve at half-maximal effect.

Compound	activity change, negative = inhibition [%]	Potency
CCN(CC)S(=O)(=O)c1ccc(N2CC(C(=O)NCc3cccnc3)CC2=O)cc1 (stereo unspecified)	-16.4	
COc1ccc(C(=O)NC(C)Cn2nc(C)cc2C)cc1OC1CCN(C(C)=O)CC1 (stereo unspecified)	-1.41	
O=C(CN(C(=O)c1csnn1)c1cccc(Cl)c1)NC1CCCC1	3.32	
COc1ccc(/C=N/S(=O)(=O)c2ccccc2)cc1OC	-9.68	
Cc1ccc(S(=O)(=O)N2CCN(C(=O)CSc3cc(C)ccc3C)CC2)c(C)c1	-1.45	
Cc1ccc(-c2nc(-c3ccncc3)no2)c(C)c1	18	
O=C(Cn1c(-c2ccc(Cl)cc2)noc1=O)N1CCN(c2ccccc2F)CC1		11.7 µM (active)
CCOC(=O)C1CCN(Cc2nnc(-c3cccc(Br)c3)o2)CC1	35.6	
O=C(CCc1nnc2ccc(NCc3ccco3)nn12)Nc1cc(F)ccc1F	8.55	
CCOc1ccc(C(O)Cc2nc3ccccc3n2C)cc1 (stereo unspecified)	48.9	
Cc1cccc(C(=O)Nc2ccc(Oc3cnccn3)cc2)c1	51.8	
O=C(O)c1cc([N+](=O)[O-])c(Nc2cccc3ccccc23)c([N+](=O)[O-])c1	27.2	
CC1CCCC(C)N1C(=O)COC(=O)COc1ccccc1C#N (stereo unspecified)	26.8	
CCC(NC(=O)c1cc(COc2ccc(F)c(F)c2)on1)c1ccncc1 (stereo unspecified)	-12.4	
CCOC(=O)c1c(-c2ccccc2)oc2ccc(OC(=O)N(C)C)cc12	-29.3	
CCOc1ccc2[nH]c(=O)c(C(c3nnnn3CCOC)N3CCOCC3)cc2c1 (stereo unspecified)	-3.1	
CCN(CC)CCC(c1ccc2c(c1)OCO2)c1c(OC)cc(OC)c2c(-c3ccccc3)cc(=O)oc12 (stereo unspecified)		9.28 µM (active)
CCN(CC)c1ccc(/C=N/NC(=O)CNC(=O)c2cccnc2)cc1	30.6	
CC(C)(C)c1ccc(C(=O)N2CCC(C(=O)N3CCCCC3)CC2)cc1	-7.27	
CC(=O)Nc1ccc(NC(=O)CC2CCCC2)cc1	36	
O=C(CN(Cc1ccc(Br)cc1)S(=O)(=O)c1ccccc1)NCc1ccncc1	-5.45	
COc1ccc(C(=O)NC2CCN(C(=O)Nc3ccc(F)cc3)CC2)cc1	-0.699	
Cc1c(C(=O)NC(C)C2CC3CCC2C3)cccc1[N+](=O)[O-] (stereo unspecified)	15.2	
O=C1c2oc3ccc(Br)cc3c(=O)c2C(c2cccc(F)c2)N1CCO (stereo unspecified)	-24.2	
COc1ccc(-c2ocnc2C(=O)Nc2ccc3c(c2)CCC3)cc1	16.9	
CCN(CC)C(=O)CC(c1ccc2c(c1)OCO2)c1c(OC)cc(OC)c2c(-c3ccccc3)cc(=O)oc12 (stereo unspecified)		11.7 µM (active)

Compound	activity change, negative = inhibition [%]	Potency
Cc1nc(C)c(C(=O)N(c2ccc(C)c(C)c2)C(C(=O)NCc2ccco2)c2ccccc2)s1 (stereo unspecified)		11.7 µM (active)
O=C(CSCc1ccccc1)Nc1ccccc1	56.7	
N#C/C=C/N1CCN(Cc2ccc3c(c2)OCO3)CC1	12.1	
Cc1cc(C)c(C)c(S(=O)(=O)Nc2ccc(O)cc2)c1C		7.38 µM (active)
COc1cccc(CN(C)CC(O)COC(c2ccccc2)c2ccccc2C)c1 (stereo unspecified)		8.28 µM (active)
O=C(NCc1ccco1)/C(=C/c1ccco1)NC(=O)c1ccccc1	-2.37	
CSc1nc2ccccc2c(=O)n1Cc1ccc(F)cc1	-13	
Cc1nc2ccc(C(=O)N/N=C/c3ccc(O)cc3)cc2[nH]1	4.56	
Cc1ccc(S(=O)(=O)NC2CCCCCC2)cc1C(N)=O	23.5	
COc1ccccc1CNC(=O)CSc1nc(=O)n(Cc2ccncc2)c2c1CCC2		11.7 µM (active)
O=C(O)c1cccnc1Sc1ncnc2sc3c(c12)CCC3	-7.35	
CCC(=O)Nc1ccccc1C(=O)N1CCN(Cc2ccccc2)CC1	-10.3	
COc1ccc(NC(=O)NN2CCN(C)CC2)c(OC)c1	-8.77	
CCCCCCC(=O)Nc1nc(C)c(-c2csc(Nc3cccc(OC)c3)n2)s1		5.22 µM (active)
CN(C(=O)COC(=O)c1cc(-c2ccco2)nc2ccccc12)C1CCS(=O)(=O)C1 (stereo unspecified)	-11.3	
CC(=O)Nc1c2c(nn1-c1ccc(C)cc1C)CS(=O)C2 (stereo unspecified)	14.5	
CCN(CC)c1ccc2c(Nc3ccccc3)c(C=O)c(=O)oc2c1	-2.73	
O=C(Nc1cccc(F)c1)[C@@H]1CCCN1	-9.54	
Cc1nnc(SCC(=O)N2c3ccccc3C(C)(c3ccc(Cl)cc3)CC2(C)C)s1 (stereo unspecified)		10.4 µM (active)
Clc1ncn(CCOc2ccccc2)c1Cl	8.95	
C=CCCC(=O)Nc1nc(C)c(-c2csc(Nc3ccc(Cl)cc3)n2)s1		1.47 µM (active)
CCc1ccc(S(=O)(=O)N/N=C\c2ccc([N+](=O)[O-])o2)cc1	25.8	
CCCCc1ccc(NC(=O)CN2C(=O)NC(Cc3ccccc3)C2=O)cc1 (stereo unspecified)	-23.3	
Cc1c(NC(=O)CSCc2ccccc2)cccc1C(=O)O	60.5	
C=CCn1c(SCc2ccccc2)nc2c1c(=O)[nH]c(=O)n2C	5.64	
